Our source for the Potency and viability values is PubChem BioAssay (NCATS).

As a reminder, the viability is a read-out of living cells in per cent, often relative to untreated cells.

Inconclusive results are not listed. Unmarked numbers belong to inactive results. The source made the active and inactive calls. Calls follow the shape of the dose curve; as a rule, active = well fitted inhibition curve with a large enough effect; inconclusive = small, poorly fitted or top-dose-only effect; inactive = no such curve, though single readings can be large or run the other way.
Potency is read from the fitted curve at half-maximal effect.

This test can be described thus: BET inhibitor-based combinations targeting novel dependencies in MECOM-rearranged (r) AML: SET-2 cell line (AID 2202231). Also: nearly all actives have a fitted effect of over 35% in size. The note with it: SET-2 AML cells viability, CellTiter-Glo luminescence, 48 h; viability: active compounds read low, series mostly up to about 46 µM. The source says:
Ecotropic viral insertion site 1 (EVI1) is located on chromosome 3q26.2 as part of the MECOM (MDS and EVI1 complex) locus. Under normal hematopoiesis, EVI1 is a regulator of hematopoietic stem cell maintenance and self-renewal and EVI1 levels decrease as the cells differentiate. In approximately 5-10% of de novo acute myeloid leukemia (AML) EVI1 is aberrantly expressed, including Chromosomal inv(3)(q21;q26.2) or t(3;3)(q21;q26.2) alterations (MECOM-r) that account for about 50% of AML with EVI1 overexpression 31. AMLs with high levels of EVI1 have a poor prognosis and an overall survival time averaging between 10-14 months. EVI1 overexpression confers resistance in leukemia cells, highlighting the need to develop new targeted therapies for EVI1 overexpressing AMLs.
Here, we performed an unbiased chemical drug screening by evaluating the single agent activity of a collection of 2,480 oncology-focused, approved and investigational drugs (NCATS Mechanism Interrogation Plates, MIPE v5.0) against a panel of seven AML cell lines. These included four MECOM-r cell-lines (AML-191, AML-194, UCSD-AML1 and HNT-34) and three non-MECOM-r AMLs (MV4-11, OCI-AML3 and SET-2). Exploiting the mechanistic redundancy built in the library, we identified target-level sensitivities in MECOM-r AML cells and relative activity as compared to other AML subtypes.
A collection of 2480 mechanistically annotated dugs (MIPE v5.0) was used to screen four 3q26.2 rearranged AML cell lines and three non-3q26.2 rearranged AML cell lines. This library purposely exploits redundancy by including multiple inhibitors of key onco-targets, while simultaneously encompassing mechanistic diversity, targeting more than 800 distinct mechanisms of action. Briefly, cells were seeded in 5 uL of growth media using a Multidrop Combi dispenser into 1536 well white polystyrene tissue culture treated plates (Corning) at a density of 500cells/well. For each cell-line, for each of the 2480 drugs in MIPE v5.0 library, an 11-point dose curve was generated via a 1536 pin-tool. Plates were incubated for 48 hr at standard incubator conditions, covered by a stainless steel gasketed lid to prevent evaporation. Cell viability was determined by luminescence based, Cell Titer Glo assay (Promega). In detail, 3 uL of Cell Titer Glo were added to each well and plates were incubated at room temperature for 15 min with a stainless-steel lid in place. Luminescence readings were taken using a Viewlux (PerkinElmer) with a 2 s exposure time per plate. Compound dose-response curves were normalized to DMSO and empty well controls on each plate. Quantitative drug activity data from dose-response curves was determined utilizing area Under the Curve (AUC) and Z-transformed AUC (Z-AUC, a mean-centering transformation applied to each individual cell-line screened).
In general terms: In ATP-based viability assays light output follows the ATP content of the culture.
As for `O=c1[nH]cc(F)c(=O)[nH]1`, the Potency was 10.5 µM (active).

For `NC1(c2ccc(-c3nc4ccn5c(=O)[nH]nc5c4cc3-c3ccccc3)cc2)CCC1`, the Potency is 20.9 µM (active).

As for `CC1CNc2c(cccc2S(=O)(=O)N[C@@H](CCCN=C(N)N)C(=O)N2CC[C@@H](C)C[C@@H]2C(=O)O)C1` (stereo not given in full), the viability was 116%.

For the compound `C=C1C[C@@]2(O)O[C@@]3(C[C@H]2C(C)C)[C@@H](C)CC[C@@H]13`, the viability was 112%.

As to `CN1CCN(c2ccc(OC(F)(F)F)c(Nc3ncc4c(n3)-c3c(c(C(N)=O)nn3CCO)CC4)c2)CC1`, the Potency was 0.186 µM (active).

With `Cc1cnc(-c2cnc(NCCNc3ccc(C#N)cn3)nc2-c2ccc(Cl)cc2Cl)[nH]1`, the Potency was 14.8 µM (active).

Consider `Cc1cnc(Nc2cccc(CN3CCOCC3)c2)nc1Nc1cccc(S(=O)(=O)NC(C)(C)C)c1`, for which the Potency is 2.63 µM (active).

On to `Cc1nc(N)sc1-c1ccnc(Nc2ccc(N3CCOCC3)cc2)n1`, for which the Potency was 5.25 µM (active).

Take `CCN(CC)CCCC(C)Nc1c2ccc(Cl)cc2nc2ccc(OC)cc12` (stereo not given): the Potency is 7.42 µM (active).

For the compound `Cc1ccc(NC(=O)Nc2cc(C(F)(F)F)ccc2F)cc1Nc1ccc2c(c1)NC(=O)/C2=C\c1ccc[nH]1`, the Potency is 23.5 µM (active).

In the case of `C[C@@H](N)C1CCC(C(=O)Nc2ccncc2)CC1` (stereo not given in full), the viability is 110%.

`O=C(c1cc(Cc2n[nH]c(=O)c3ccccc23)ccc1F)N1CCN(C(=O)C2CC2)CC1`: the viability is 80.3%.

Regarding `Cn1c(=O)c(F)c(Nc2ccc(I)cc2F)c2c(=O)n(C[C@@H](O)CO)cnc21`, the Potency is 16.6 µM (active).

`Cc1cnc(Nc2ccc(OCCN3CCCC3)cc2)nc1Nc1cccc(S(=O)(=O)NC(C)(C)C)c1`: the Potency was 4.68 µM (active).

With `CCCCC(F)(F)[C@@]1(O)CC[C@H]2[C@H](CC(=O)[C@@H]2CCCCCCC(=O)O)O1`, the viability was 108%.

For the compound `Cc1nc2cnc3ccc(C#Cc4cccnc4)cc3c2n1-c1ccc(C(C)(C)C#N)cc1`, the Potency is 1.66 µM (active).

Turning to `CN1CCN(c2ccc(-c3cccc(CN4CCOCC4)c3)cc2NC(=O)c2c[nH]c(=O)cc2C(F)(F)F)CC1`, the viability was 120%.

Regarding `COc1cccc2cc(-c3nc(C4CCC(C(=O)O)CC4)n4ncnc(N)c34)[nH]c12` (stereo not given), the Potency is 2.95 µM (active).

On to `O=C(/C=C/N1C[C@H]2C[C@@H]1CN2c1ccccn1)c1ccccc1O`, for which the Potency was 0.372 µM (active).

For `C=Cc1cc(O)cc2nc(-c3ccc(O)c(F)c3)oc12`, the viability was 113%.

For `CN1C(C(=O)Nc2ccccn2)=C(O)c2ccccc2S1(=O)=O`, the viability was 105%.

As for `COc1cc2c(cc1-c1c(C)noc1C)ncc1[nH]c(=O)n([C@H](C)c3ccccn3)c12`, the Potency was 1.32 µM (active).

For the compound `CC(C)C[C@H](NC(=O)[C@H](CCc1ccccc1)NC(=O)CN1CCOCC1)C(=O)N[C@@H](Cc1ccccc1)C(=O)N[C@@H](CC(C)C)C(=O)[C@@]1(C)CO1`, the Potency was 0.0833 µM (active).

As for `CC(=O)OCC(=O)[C@@]12N=C(C)O[C@@H]1C[C@H]1[C@@H]3CCC4=CC(=O)C=C[C@]4(C)[C@H]3[C@@H](O)C[C@@]12C`, the viability was 113%.

For the compound `N#Cc1cc(NC(=O)Nc2nnc(-c3ccncc3)s2)ccc1-c1cn[nH]c1`, the viability is 111%.

In the case of `Cn1nnc2c(C(N)=O)ncn2c1=O`, the viability is 102%.

Regarding `Cc1ccsc1C(=CCCN1CCC[C@@H](C(=O)O)C1)c1sccc1C`, the viability was 112%.

Consider `CC(C)C(C)C=CC(C)C1CCC2C3=CC=C4CC(O)CCC4(C)C3CCC21C` (stereo not given), for which the viability was 121%.

On to `CNC1CCC(N(Cc2cccc(-c3ccncc3)c2)C(=O)c2sc3ccccc3c2Cl)CC1` (stereo not given), for which the Potency is 26.3 µM (active).

Regarding `COc1cc2c(NC3CCN(CC4CCCCC4)CC3)nc(N3CCCN(C(C)C)CC3)nc2cc1OCCCN1CCCCC1`, the viability is 104%.

`CC(C)c1c2cc(-c3ccnc(NC4CCC(NC5CCOCC5)CC4)n3)ccc2nn1C` (stereo not given): the Potency was 0.296 µM (active).

Turning to `O=c1cc(N2CCOCC2)oc2c(-c3cccc4c3sc3ccccc34)cccc12`, the Potency was 9.34 µM (active).

On to `COc1ccc(-c2cc(=O)c3c(O)cc(O[C@@H]4O[C@H](CO[C@@H]5O[C@@H](C)[C@H](O)[C@@H](O)[C@H]5O)[C@@H](O)[C@H](O)[C@H]4O)cc3o2)cc1O`, for which the viability was 112%.

On to `CN(CC(=O)N(Cc1ccc(C2CCCCC2)cc1)c1ccc(C(=O)O)c(O)c1)S(=O)(=O)c1c(F)c(F)c(F)c(F)c1F`, for which the viability is 114%.

For the compound `CCN(CC)CCNC(=O)c1c(C)[nH]c(/C=C2\C(=O)Nc3ccc(F)cc32)c1C`, the Potency is 16.6 µM (active).

For `O=C1Nc2ccc(I)cc2/C1=C/c1cc(Br)c(O)c(Br)c1`, the viability was 96.6%.

As to `CC(C)Cn1cnc2c(N)nc3ccccc3c21`, the viability is 101%.

Consider `CC(C)(N)C(=O)N[C@H](COCc1ccccc1)C(=O)N1CCC2(CC1)CN(S(C)(=O)=O)c1ccccc12`, for which the viability is 104%.

Consider `CCN(CC)CCCC(C)Nc1nc(C)cc(Nc2ccc3nc(C)cc(N)c3c2)n1` (stereo not given), for which the viability was 116%.

Regarding `CC(C)(C)NC(=O)Nc1cccc(Nc2ncc(F)c(NC(C)(C)CO)n2)c1`, the Potency was 16.6 µM (active).
